S-ASM inh: human S-ASM enzyme inhibition | AID 504937 | Potency, µM (top dose mostly 57.5 µM), for inactives: at the highest dose activity change, negative = inhibition, usual class: inhibitors | 0.006% of 340,000 active | placental ASM, HMU-PC fluorogenic substrate, 60 min; also: potency is read from the fitted curve at half-maximal effect
Target sequence (P17405 47-631 limits assumed): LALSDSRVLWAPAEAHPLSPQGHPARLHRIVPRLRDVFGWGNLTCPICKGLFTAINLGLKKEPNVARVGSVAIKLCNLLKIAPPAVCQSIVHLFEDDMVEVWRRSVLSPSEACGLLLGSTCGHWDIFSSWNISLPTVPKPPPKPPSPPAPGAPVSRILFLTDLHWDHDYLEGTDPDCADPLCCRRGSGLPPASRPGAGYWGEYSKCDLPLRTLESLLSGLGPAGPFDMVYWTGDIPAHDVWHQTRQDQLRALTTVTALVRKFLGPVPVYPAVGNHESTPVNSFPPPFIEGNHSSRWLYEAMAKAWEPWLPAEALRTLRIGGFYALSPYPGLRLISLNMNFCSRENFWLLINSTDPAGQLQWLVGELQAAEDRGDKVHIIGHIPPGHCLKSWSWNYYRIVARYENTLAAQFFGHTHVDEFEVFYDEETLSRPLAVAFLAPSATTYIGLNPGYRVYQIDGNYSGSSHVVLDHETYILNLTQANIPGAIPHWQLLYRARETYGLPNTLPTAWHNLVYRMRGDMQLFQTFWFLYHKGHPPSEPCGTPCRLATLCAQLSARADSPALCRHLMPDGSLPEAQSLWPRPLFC
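Steps: dispense placental human ASM, pin compound, wait 10 min at room temperature, add HMU-PC0 substrate at 9 uM final, incubate 60 min at 37 °C, add stop solution raising pH to 10, read fluorescence.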
DT40 TDP1 CPT: DT40-hTDP1 cell growth loss with CPT. chicken DT40 Tdp1-/-;hTDP1 cells + 20 nM CPT, ATP luminescence, 48 h. Potency, µM (highest dose often 46.2 µM), for inactives: top-dose activity change, negative = growth inhibition, hits mostly inhibitors. 12% of 420,000 active. AID 686979; also: potency is read from the fitted curve at half-maximal effect; % is scaled to controls: 0 for no effect and ±100 for the full control effect; nearly all actives have a fitted effect of over 55% in size
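Chicken DT40 Tdp1-/- cells complemented with human TDP1, 400 cells/well, exposed to compounds plus 20 nM camptothecin for at least 48 h at 37 C; viability read as ATP content by CellTiter-Glo luminescence.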
HepG2 viability: counter-screen for TGF-b inhibitors: cytotoxicity in HepG2 cells. HepG2 CAGA-GFP viability, ATP luminescence, 18 h. Potency, µM (highest dose often 46.1 µM), inactives show at the top dose activity change, negative = cytotoxicity, actives largely listed as cytotoxic. 0.76% of 410,000 active; also: potency is read from the fitted curve at half-maximal effect
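CellTiter-Glo luminescence gave cytotoxicity after 18 hours at 37 degrees C. The cells were HepG2 CAGA-GFP in 1% FBS DMEM, stimulated with 500 pg/mL TGF-beta after compound addition. %Activity was normalised to no-cell wells (complete cell-killing) and DMSO (no toxicity), and curves were fitted and classified.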
TGFb inhibitor: inhibitors of TGF-b signaling; HepG2 CAGA-GFP TGF-b/SMAD3 reporter, GFP fluorescence, 18 h; TGF-beta stimulated, 500 pg/mL final; Potency, µM (doses to about 46.1 µM), for inactives: at the highest dose activity, negative = inhibition, hits mostly inhibitors; 1.2% of 410,000 active; AID 588855; also: potency is read from the fitted curve at half-maximal effect; % is scaled to controls: 0 for no effect and ±100 for the full control effect; nearly all actives have a fitted effect of over 65% in size
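First, reporter cells (HEPG2 CAGA-GFP) rested 2 h at 37 degrees C. Next, compounds were pinned in and TGF-beta added to 500 pg/mL final. After 18 h, GFP was imaged per cell and summed per well.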
TDP1 cell noCPT: qHTS for Inhibitors of human tyrosyl-DNA phosphodiesterase 1 (TDP1): qHTS in cells in absence of CPT; Potency, µM (series often up to 46.2 µM), inactives show top-dose activity change, negative = growth inhibition, actives largely listed as inhibitors; DT40 Tdp1-/- hTDP1 cells, no CPT, ATP luminescence, 48 h; AID 686978, 2013; 15% of 420,000 active; also: potency is read from the fitted curve at half-maximal effect; % is scaled to controls: 0 for no effect and ±100 for the full control effect; nearly all actives have a fitted effect of over 55% in size
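DT40 Tdp1-/-;hTDP1 cells, no CPT (DMSO vehicle only), 400 cells/well; compounds pin-transferred; ≥48 hr, 37 °C; CellTiter-Glo 30 min RT dark, luminescence read.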
IL1B secr inh: blocks inflammasome-driven IL-1 beta release | THP-1 LPS/ATP IL-1B secretion, AlphaLISA, 16 h; active compounds read low | activity change, % at 57.5 µM | 4.7% of 360,000 active | AID 743279; in the data active = activity change below about -50%; inconclusive = mostly about -30% to -49%; also: % is scaled to controls: 0 for no effect and ±100 for the full control effect
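THP-1 cells pretreated 1 hr with compounds (up to 57.5 uM final), then stimulated with LPS (250 ng/mL final) plus ATP (1.25 mM final); secreted IL-1B measured by AlphaLISA after 16 hr, decreased signal indicating inhibition.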
The depositor's hits bear a star; u = inconclusive; x = no result shown; [ ] = dose if it differs, or a comment. Hits are enriched below; roughly 19% of the tested compounds scored in any of these assays. Unless noted, calls follow the shape of the dose curve; as a rule, active = well fitted curve in the direction sought with a large enough effect; inconclusive = small, poorly fitted or top-dose-only effect, or another doubt; inactive = no such curve, though single readings can be large; an effect the other way counts as inactive or inconclusive.

SMILES | S-ASM inh | DT40 TDP1 CPT | HepG2 viability | TGFb inhibitor | TDP1 cell noCPT | IL1B secr inh
Cc1ccsc1CN(C(=O)c1ccc(OCC(C)C)cc1)C1CCS(=O)(=O)C1 (centres undefined) | x | u | -19% | x | 15µM* | x
CCOc1ccccc1CNC(=O)c1ccc(CS(=O)Cc2cccc(Cl)c2)o1 (centres undefined) | x | u | -28% | -22% | 21µM* | x
COc1ccc(OCC(=O)Nc2c(C)ccc3nsnc23)cc1 | 0% | -24% | -1% | 12% | -26% | -1
Cc1ccc(S(=O)(=O)N(C)C)cc1NC(=O)COC(=O)COc1ccc2c(c1)CCC2 | -1% | -6% | -5% | -1% | -6% | 5
CCOC(=O)N(C)c1c(CC)nc2c(OCC(=O)C(C)(C)C)cccn12 | x | -22% | 4% | 35% | -20% | 8
CN(C)c1cc2c(cc1NC(=O)c1ccc(F)cc1)n(C)c(=O)n2C | x | u | -5% | -11% | 23µM* | x
Cc1nc2c(C(=O)N3CCCCC3)cnn2c(C)c1Cc1ccccc1F | -2% | u | -11% | -3% | 16µM* | -1
COCCn1c(=O)c(-c2cc(F)cc(F)c2)nc2cnc(Oc3cccc(Cl)c3)nc21 | x | u | x | x | -19% | x
O=C(Nc1ccccc1F)c1cc(S(=O)(=O)N2CCOCC2)cs1 | -2% | 11% | 1% | -17% | 2% | 0
CCOC(=O)c1c(NC(=O)c2ccc(C)cc2)sc2c1CC(C)(C)OC2 | -4% | u | 2% | u | 18µM* | -16
S=C(N/N=C/c1ccccc1Cl)Nc1ccccc1 | 4% | 16µM* | -6% | u | u | 12
Cn1c(N2CCOCC2)c(/C=N/OC(=O)c2cccnc2Cl)c2ccccc21 | -2% | u | 8% | 19% | u | 52
CCOC(=O)c1cc2nc(OCC)nc(OCC)c2[nH]1 | 1% | -11% | 3% | 9% | -20% | -6
COc1ccc(C2CC(=O)c3c([nH]c(C(=O)OC4CCC(C)CC4)c3C)C2)cc1OC (centres undefined) | x | u | -8% | -1% | -14% | x
O=S(=O)(Nc1cccc(-c2ccc(N3CCOCC3)nn2)c1)c1cc(C(F)(F)F)ccc1Cl | x | u | -39% | 0% | u | x
CCc1ccc(/C=N/NC(=O)c2c[nH]c3ccccc23)s1 | -7% | 21µM* | -12% | -15% | -20% | u
COc1ccc(NC(=O)C(c2ccccc2)n2c(=O)c(-c3cc4ccccc4[nH]3)nc3ccccc32)cc1 (centres undefined) | x | 16µM* | x | x | 16µM* | -12
CCCNC(=O)C1(C)CCN(C(=O)c2cc(F)cc(F)c2)C1 (centres undefined) | x | -3% | 2% | 18% | 6% | 16
O=C1COc2ccc(C(=O)C[n+]3cccc(O)c3)cc2N1 | -2% | -13% | -17% | -5% | -11% | 4
Oc1ccccc1/C=N/Nc1ccccc1 | -6% | -10% | -38% | u | -6% | 24
CC1(C(=O)Nc2ccc3[nH]ncc3c2)CCN1C(=O)C/C=C/c1ccccc1 (centres undefined) | x | u | 3% | -19% | 18µM* | -25
CCOC(=O)c1cnc(-c2ccccc2)nc1Oc1ccccc1 | -7% | 5% | -16% | 19% | -14% | 26
Cc1ccc(NC(=O)C(NC2CCCc3ccccc32)c2ccccc2)cc1Cl (centres undefined) | -2% | 2.9µM* | -15% | 0% | 18µM* | 0
COc1ccc(C(=O)Nc2ccccc2C(=O)N/N=C/c2ccncc2)cc1OC | -8% | 16µM* | 13µM* | 13% | 16µM* | -20

Screening data as filed in PubChem.
